A selection: hits, their analogues and other compounds. The true share with any hit is near 2.1%.
Gli-Sufu antag: Gli-Sufu pathway antagonists, primary screen, luciferase luminescence, Sufu-KO-LIGHT cells, uHTS; AID 588413, 2011; inhibition, % at 5 µM; Sufu-KO-LIGHT fibroblasts, Gli luciferase reporter luminescence; 340,000 tested, 0.74% active;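 active = inhibition above about 55%, limit read from the data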;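 also: 0% = DMSO-treated cells and 100% = wells with medium but no cells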
aDG glyco act: activators of alpha-DG glycosylation, primary screen, uHTS, Pro5-aDG cells, AlphaScreen; alpha-DG glycosylation AlphaScreen (IIH6); 0% Pro5, 100% B10-LARGE cell signal; activation, % at 10 µM; 360,000 tested, 0.22% active;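 active = activation of at least 8% versus controls, or a plate z-score of at least 8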;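 also: Pro5 are CHO cells carrying HIG-tagged alpha-DG that lacks glycosylation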
GalR3 antag: GalR3 antagonists in HEK293 cells, primary screen, cell-based, fluorescence readout | Galanin receptor type 3 (Homo sapiens), O60755 | HEK293 GalR3-CNG cAMP membrane potential fluorescence; galR3 body fused to GalR1 C-terminus | inhibition, % at 3 µM | 360,000 tested, 0.44% active | AID 651719, 2012;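 active = inhibition above the screen-wide average plus 3 SD, cut at about 13% in these data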;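 also: forskolin and galanin both at EC90 stimulate the cells; cAMP rise reported by CNG channel membrane potential dye signal; 0% = forskolin plus galanin with DMSO and 100% = forskolin alone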
Target sequence (O60755 1-299 limits assumed): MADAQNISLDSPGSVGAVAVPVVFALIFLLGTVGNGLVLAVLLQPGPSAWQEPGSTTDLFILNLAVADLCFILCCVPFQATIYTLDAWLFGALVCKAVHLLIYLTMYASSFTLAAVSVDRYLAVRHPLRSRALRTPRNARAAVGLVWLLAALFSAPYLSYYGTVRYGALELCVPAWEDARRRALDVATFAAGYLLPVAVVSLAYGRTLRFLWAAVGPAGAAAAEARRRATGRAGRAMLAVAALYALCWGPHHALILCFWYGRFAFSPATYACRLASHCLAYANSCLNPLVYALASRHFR
Env fusion inh: inhibitors of HIV-1 Env-driven cell-cell fusion, primary screen, HeLa-JRFL effector, CEM21 target cells, luciferase | 360,000 tested, 1.1% active | inhibition, % at 12.3 µM | AID 651610, 2012;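 active = mean replicate inhibition score of at least 50 and every replicate individually at or above 50; inconclusive = only one of the two criteria met; inactive = mean below 50 and not all replicates reaching 50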;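 also: 0% = plate neutral controls and 100% = maraviroc near 300 nM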
COUP-TFII inh: NR2F2 transcriptional activity inhibitors, primary screen, cell-based, luciferase reporter, HEK293T, luminescence. inhibition, % at 8.6 µM. COUP transcription factor 2 (Homo sapiens), P24468. 370,000 tested, 0.7% active. HEK293T NGFI-A luciferase reporter;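 active = inhibition above a per-plate cutoff, mean inhibition of test wells between control levels plus 3 SD, cut at about 38% in these data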;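 also: cells cotransfected with COUP-TFII expression vector driving the NGFI-A reporter; 0% = median of COUP-TF2 test wells and 100% = reporter-only cells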
* marks the source's active call; other numbers are inactive results; ? = inconclusive; . = no result given; [ ] = remark or other dose.

SMILES	Gli-Sufu antag	aDG glyco act	GalR3 antag	Env fusion inh	COUP-TFII inh
Oc1ccc(Br)c(CN2CCN(c3ncc(Cc4ccccc4)cn3)CC2)c1	.	2.7	-4.2	28.6	-4.6
CC[C@]12c3[nH]c4ccc(Cl)cc4c3CCN1C(=O)[C@@H](CC(=O)NCC13CC4CC(CC(C4)C1)C3)C[C@@H]2C(=O)N1CCN(C(=O)C2CC2)CC1	9.2	0.5	-4.6	57.7*	2.4
Cc1nc2ccccc2n1CC(=O)NCc1ccccc1	35.9	2.7	0.3	82.7*	26.2
Cc1nn(Cc2c(F)c(F)c(F)c(F)c2F)c(C)c1NC(=O)c1ccc(COc2ccccc2Cl)o1	-1.5	1.5	-8.5	66.1*	21.1
O=C(NCCCN1CCC(Cc2ccccc2)CC1)C1CC(=O)N(C2CCCCCC2)C1 (stereo not given)	12.5	0.1	-8.4	55.3*	4.9
[O-][n+]1onc2c3ccnnc3ccc21	5.6	0.1	8.2	.	-5.5
Cc1cccc2c(=O)cc(C(F)(F)F)[nH]c12	1.8	0.1	-2.4	27.6	1.2
Cc1cccc([C@@H]2[C@@H]3C(=O)N(Cc4ccccc4)C(=O)[C@@H]3[C@]3(Cc4ccccc4)C(=O)N(c4ccc(C(F)(F)F)cc4)C(=O)N23)c1	-10.2	0.7	-5.3	63.8*	14.5
COc1cccc(C(=O)N/N=C(/CCC(=O)O)c2ccccc2)c1	-0.7	-0.1	-3.2	7.2	-31.4
CCCCCCCCCCCCCCCC[n+]1ccc(/C=N/O)cc1	73.3*	-0.4	1.1	88.7*	38.4*
Cc1ccc(S(=O)(=O)N(C)C[C@@H]2OCCCC[C@H](C)Oc3ccc(NS(=O)(=O)c4cn(C)cn4)cc3C(=O)N([C@H](C)CO)C[C@H]2C)cc1	.	.	.	-21.2[16.7 µM]	.
Cc1noc(C)c1S(=O)(=O)Nc1cccc2c1O[C@H](CN(C)Cc1ccc(-c3ccccc3)cc1)[C@H](C)CN([C@@H](C)CO)C2=O	.	.	.	23.5[16.7 µM]	.
CCCNC(=O)C[C@@H]1CC[C@@H]2[C@@H](COc3ccc(NC(=O)CCC)cc3C(=O)N2C)O1	.	.	.	-49.1[16.7 µM]	.
COc1ccccc1CN(Cc1nc2ccccc2c(=O)[nH]1)S(=O)(=O)c1ccc2ccccc2c1	0.3	-0.3	2.1	98.4*	10.4
N#C/C(=N\Nc1ccc(Cl)cc1)C(=O)c1ccccc1	44.9	0.4	-2.7	78.5*	28.4
O=C(C[C@@H]1CC[C@H]2[C@@H](COC[C@H](O)CN2Cc2cc(F)ccc2F)O1)N1CCc2ccccc2C1	.	.	.	7.5[16.7 µM]	.
O=C(C[C@@H]1C[C@H]2c3cc(NC(=O)C4CCC4)ccc3O[C@H]2[C@H](CO)O1)NCC(F)(F)F	.	.	.	92.9*[16.7 µM]	.
O=C(C[C@H]1CC[C@H](NC(=O)c2ccncc2)[C@H](CO)O1)NCC1CCCCC1	.	.	.	-7.0[16.7 µM]	.
Cc1noc(C)c1NC(=O)Nc1ccc2c(c1)C(=O)N([C@@H](C)CO)C[C@H](C)[C@H](CN(C)S(=O)(=O)c1ccccc1)O2	.	.	.	-14.8[16.7 µM]	.
CCCn1c(SCC(=O)Nc2nc3ccccc3s2)nc2c1c(=O)n(C)c(=O)n2C	11.6	-0.3	-3.8	63.6*	-2.2
CC(C)CC#Cc1ccc2c(c1)O[C@@H](CN(C)Cc1ccccn1)[C@H](C)CN([C@H](C)CO)S2(=O)=O	.	.	.	91.3*[16.7 µM]	.
CCCCn1c(SCC(=O)Nc2ccc3c(c2)OCO3)nc2c1c(=O)n(C)c(=O)n2C	37.2	1.0	-7.3	79.0*	15.8
Cc1ccc(OCCCCNC(C)c2ccccc2)c(C)c1 (stereo not given)	17.4	0.2	-9.1	96.3*	-1.8
O=S(=O)(c1cc(C(F)(F)F)ccc1Cl)N1CCCCCC1	-3.0	-0.1	-2.8	.	9.6
CCCOP(=O)(OCCC)C(Nc1cccc(C(F)(F)F)c1)c1ccc(C)cc1 (stereo not given)	14.5	0.4	-4.8	80.6*	3.7
Cc1oc(-c2ccc(Cl)cc2)nc1CN1CCC(C(=O)N2CCN(Cc3ccccc3)CC2)CC1	9.8	0.5	-5.0	-3.5	39.0*

Assay outcomes: PubChem, several laboratories
